According to PubChem BioAssay AID1376 (SRMLSC, 2008):
The campaign covered roughly 220,000 compounds. About 530 (0.24%) were called active. The full list was thinned out, with actives kept by preference. Results with a measured potency or affinity are listed apart. Unmarked numbers belong to inactive results. No stated cut-off is given here; in the data, active means inhibition above about 13%; inconclusive means no clear call, values can overlap the other calls; inactive means below that.

Each molecule was assayed against Bifunctional protein GlmU (Mycobacterium tuberculosis (strain ATCC 25618 / H37Rv)) (UniProt P9WMN3) (assay: inhibition of mycobacterial GlmU enzyme – biochemical, glucosamine-1-phosphate acetyltransferase (AID 1376;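 further: 0% = complete reaction with vehicle and 100% = reaction without substrate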)). Settings: M. tuberculosis GlmU acetyltransferase enzyme assay; active compounds read high;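 tested at 30 µM in the primary screen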.
Bifunctional protein GlmU (Mycobacterium tuberculosis (strain ATCC 25618 / H37Rv)), sequence (P9WMN3 whole entry, looked up): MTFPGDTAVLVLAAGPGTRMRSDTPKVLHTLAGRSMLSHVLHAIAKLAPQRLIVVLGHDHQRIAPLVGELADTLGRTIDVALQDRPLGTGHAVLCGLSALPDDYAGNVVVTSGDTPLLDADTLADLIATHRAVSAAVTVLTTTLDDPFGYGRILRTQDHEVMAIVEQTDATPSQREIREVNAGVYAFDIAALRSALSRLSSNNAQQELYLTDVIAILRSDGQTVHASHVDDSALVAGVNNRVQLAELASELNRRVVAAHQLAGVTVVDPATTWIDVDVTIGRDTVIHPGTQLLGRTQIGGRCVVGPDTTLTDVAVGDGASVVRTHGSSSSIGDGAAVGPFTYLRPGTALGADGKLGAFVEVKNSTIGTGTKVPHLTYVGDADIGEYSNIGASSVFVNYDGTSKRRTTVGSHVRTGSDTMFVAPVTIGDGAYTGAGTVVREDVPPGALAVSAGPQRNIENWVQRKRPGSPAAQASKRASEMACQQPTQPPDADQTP
`CN(C)Cc1c(O)ccc2c3c(c(=O)oc12)CCCCC3` was tested, and the inhibition was 0.45%. Molecule `CC1(c2ccccc2)CC(C)(C)N2C(=O)Cc3cccc1c32` (centres undefined) has an inhibition of 2.59%. `CSC1=NSC2=NC(=O)/C(=C/c3coc4ccc(O)cc4c3=O)C(=N)N12` was tested, and the inhibition was 21.3% (active). `c1ccc(CSc2nnc(-c3ccco3)n2Cc2ccco2)cc1` was tested, and the inhibition was 13% (active). In the case of `CN(C(=O)COc1ccccc1C(=O)NCCc1ccccc1)c1ccccc1`, the inhibition is reported as 1.19%. For `CCSc1ccccc1C(=O)NC1CCCCC1`, the inhibition was 2.94%. `CC[N+](CC)(CC)CCCOC(=O)C(O)(c1ccccc1)C1CCCCC1` (centres undefined) gave an inhibition of -1.3%. For `Cc1nn(CC(=O)Nc2sc3c(c2C#N)CCC(C(C)(C)C)C3)c(C)c1[N+](=O)[O-]` (centres undefined), the inhibition was 14.3% (active). `NS(=O)(=O)c1ccc(CNC(=O)NC2(c3ccccc3)CC2)cc1` was tested, and the inhibition was -5.17%. `CCCCSc1nc(CCC)cc(=O)[nH]1` showed an inhibition of 3.53%. `O=C(O)c1ccc(/C=C/c2nc3sc4c(c3c(=O)[nH]2)CCC4)cc1` showed an inhibition of 2.03%. Molecule `Cc1ccc(NS(=O)(=O)c2ccc(C3CCCCC3)cc2)cc1` has an inhibition of -5.89%. Molecule `Cc1ncc(S(=O)(=O)c2ccccc2)c(-c2ccccc2Cl)n1` has an inhibition of 4.86%. Work on `Cc1ccc(S(=O)(=O)N2CC(O)CC2C(=O)OCc2nc3sc(C)c(C)c3c(=O)[nH]2)cc1` (centres undefined) yielded an inhibition of 1.13%. `Cc1noc(NS(=O)(=O)c2ccc(N/C=C\C(=O)c3ccc(F)cc3)cc2)c1C` gave an inhibition of 4.6%. Work on `COc1ccc(CN2CCn3ncc(C(=O)Nc4cc(C)cc(C)c4)c3C2=O)cc1` yielded an inhibition of -5.28%. In the case of `O=[N+]([O-])c1cc(S(=O)(=O)N2CCCC2)ccc1N/N=C/c1cccnc1`, the inhibition is reported as -1.08%. In the case of `COC(=O)c1ccccc1NC(=O)/C=C/c1ccco1`, the inhibition is reported as -3.26%. With `Cc1ccc(C(C)C)cc1NC(=O)Nc1ccc([N+](=O)[O-])cc1` the inhibition was -2.4%. Work on `O=C1NC(=O)N(c2ccccc2)C(=O)/C1=C/c1ccc(Sc2ccccc2)o1` yielded an inhibition of 19.6%. In the case of `COc1ccc(/C=C2\SC(=O)N(CC(=O)NNC(=O)c3ccccc3O)C2=O)cc1OC`, the inhibition is reported as 13.8% (active). For `O=C(COc1ccc(Cc2ccccc2)cc1)c1ccc(F)cc1`, the inhibition was -3.15%. In the case of `Cc1nc2ccccc2c(=O)n1NC(=O)Cc1ccc([N+](=O)[O-])cc1`, the inhibition is reported as -0.18%. `CC(=O)c1ccc(N2CCN(C(=S)Nc3cc(C)ccc3C)CC2)cc1` was tested, and the inhibition was -4.28%. `O=[N+]([O-])c1cccnc1N1CCCCC1` was tested, and the inhibition was 13.3% (active). For `COC(=O)C(O)(NC(=O)OCc1ccccc1)C(F)(F)F` (centres undefined), the inhibition was 13.5% (active). `CCN(CC)S(=O)(=O)c1ccc2nc(CCl)[nH]c2c1` was tested, and the inhibition was -0.14%. In the case of `O=C1CCCN1c1cc(Cl)cc(Cl)c1`, the inhibition is reported as 0.87%. `Cc1cc(SCC(=O)N(C)CC(=O)Nc2ccc(F)cc2)nc2ccccc12` was tested, and the inhibition was 13.3% (active).
